Measured values published in PubChem BioAssay (NCATS).
Results filed as inconclusive are left out. Calls of active or inactive are those of the source. The call rests on the fitted dose curve; in most records, active means well fitted inhibition curve with a large enough effect; inconclusive means small, poorly fitted or top-dose-only effect; inactive means no such curve, though single readings can be large or run the other way.

Assay: qHTS assay for measurement of the activity of small molecule inhibitors on Zika virus induced Caspase-3 activity in human iPSC derived neural progenitor cells (hNPCs) (AID 1224857); further: nearly all actives have a fitted effect of over 65% in size
Settings: hNPCs ZIKV-induced caspase-3/7, Caspase-Glo luminescence, 6 h; series mostly up to 45.7 µM
How it was run: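 In medium with heparin 2 ug/ml and cyclopamine 2 uM, hNPCs (350 cells/well) received compound for one hour and then Zika virus at 2 FFU/cell; caspase activity was measured by Caspase-Glo 3/7 luminescence 6 h post-infection.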

SMILES | outcome
NC1=NCC2c3ccccc3Cc3ccccc3N12 (stereo unspecified) | inactive
O=C(O)CCCCCCCC(=O)O | inactive
NC(Cc1ccc(Cl)cc1)C(=O)O (stereo unspecified) | inactive
CC(C)(Oc1ccc(CCNC(=O)c2ccc(Cl)cc2)cc1)C(=O)O | inactive
CN(C)CCOC(=O)COc1ccc(Cl)cc1 | inactive
CC(N=C(NC#N)Nc1ccncc1)C(C)(C)C (stereo unspecified) | inactive
COC(=O)C1=C(C)NC(C)=C(C(=O)OC(C)(C)CN(C)CCC(c2ccccc2)c2ccccc2)C1c1cccc([N+](=O)[O-])c1 (stereo unspecified) | inactive
Cc1cc(C)c(/C=C2\C(=O)Nc3ccccc32)[nH]1 | inactive
CCn1nc(C(=O)O)c(=O)c2cc3c(cc21)OCO3 | inactive
Cc1ccc(S(=O)(=O)NC(=O)NN2CCCCCC2)cc1 | inactive
C[N+](C)(C)CCOC(=O)CCC(=O)OCC[N+](C)(C)C | inactive
CC(C)(C)NCC(O)c1cc(O)cc(O)c1 (stereo unspecified) | inactive
CC(C)NNC(=O)c1ccncc1 | inactive
COCCc1ccc(OCC(O)CNC(C)C)cc1 (stereo unspecified) | inactive
Cc1scc2c1N(C(=O)CN1CCN(C)CC1)c1ccccc1NC2=O | inactive
CC(=O)[C@]1(O)Cc2c(O)c3c(c(O)c2[C@@H](O[C@H]2C[C@H](N)[C@H](O)[C@H](C)O2)C1)C(=O)c1ccccc1C3=O | inactive
O=C1CC2(CCCC2)CC(=O)N1CCCCN1CCN(c2ncccn2)CC1 | inactive
OCCN1CCN(CC/C=C2/c3ccccc3Sc3ccc(C(F)(F)F)cc32)CC1 | inactive

SMILES | outcome
C(=C\c1ccccc1)/CN1CCN(C(c2ccccc2)c2ccccc2)CC1 | inactive
CCCN(CCC)CCc1cccc2c1CC(=O)N2 | inactive
c1cc(CN2CCCCC2)cc(OCCCNc2nc3ccccc3s2)c1 | inactive
C=CCc1ccccc1OCC(O)CNC(C)C (stereo unspecified) | inactive
COCCOC(=O)C1=C(C)NC(C)=C(C(=O)OC(C)C)C1c1cccc([N+](=O)[O-])c1 (stereo unspecified) | inactive
CCCC(C(=O)OCCN(CC)CC)(c1ccccc1)c1ccccc1 | inactive
C[C@]12CC[C@@H]3c4ccc(O)cc4C[C@@H](CCCCCCCCCS(=O)CCCC(F)(F)C(F)(F)F)[C@H]3[C@@H]1CC[C@@H]2O (stereo partly specified) | inactive
NC(=Nc1ccccc1)Nc1ccccc1 | inactive
COc1ccc([C@@H]2Sc3ccccc3N(CCN(C)C)C(=O)[C@@H]2OC(C)=O)cc1 | inactive
CCCOc1ccccc1-c1nc2n[nH]nc2c(=O)[nH]1 | inactive
Nc1c2c(nc3ccccc13)CCCC2O (stereo unspecified) | inactive
CCCCCCCC/C=C\CCCCCCCC(=O)NCc1ccc(O)c(OC)c1 | inactive
COc1cc2c(cc1OC)-c1cc(=Nc3c(C)cc(C)cc3C)n(C)c(=O)n1CC2 | inactive
C#CCN(C)CCCOc1ccc(Cl)cc1Cl | inactive
Cc1nc2c([nH]1)c(=O)n(C)c(=O)n2Cc1ccco1 | inactive
NC(=O)c1cn(Cc2c(F)cccc2F)nn1 | inactive
CCn1ccnc1CC1COc2ccccc2O1 (stereo unspecified) | inactive
CC(=O)Oc1cc(C(C)C)c(OCCN(C)C)cc1C | inactive
